Records with an inconclusive call do not appear. Activity calls are given as the source filed them. Calls come from the whole dose curve; as a rule, active = well fitted curve in the direction sought with a large enough effect; inconclusive = small, poorly fitted or top-dose-only effect, or another doubt; inactive = no such curve, though single readings can be large; an effect the other way counts as inactive or inconclusive.
Target: Rap guanine nucleotide exchange factor 4 (Homo sapiens) (UniProt Q8WZA2)
Sequence (Q8WZA2 whole entry, looked up): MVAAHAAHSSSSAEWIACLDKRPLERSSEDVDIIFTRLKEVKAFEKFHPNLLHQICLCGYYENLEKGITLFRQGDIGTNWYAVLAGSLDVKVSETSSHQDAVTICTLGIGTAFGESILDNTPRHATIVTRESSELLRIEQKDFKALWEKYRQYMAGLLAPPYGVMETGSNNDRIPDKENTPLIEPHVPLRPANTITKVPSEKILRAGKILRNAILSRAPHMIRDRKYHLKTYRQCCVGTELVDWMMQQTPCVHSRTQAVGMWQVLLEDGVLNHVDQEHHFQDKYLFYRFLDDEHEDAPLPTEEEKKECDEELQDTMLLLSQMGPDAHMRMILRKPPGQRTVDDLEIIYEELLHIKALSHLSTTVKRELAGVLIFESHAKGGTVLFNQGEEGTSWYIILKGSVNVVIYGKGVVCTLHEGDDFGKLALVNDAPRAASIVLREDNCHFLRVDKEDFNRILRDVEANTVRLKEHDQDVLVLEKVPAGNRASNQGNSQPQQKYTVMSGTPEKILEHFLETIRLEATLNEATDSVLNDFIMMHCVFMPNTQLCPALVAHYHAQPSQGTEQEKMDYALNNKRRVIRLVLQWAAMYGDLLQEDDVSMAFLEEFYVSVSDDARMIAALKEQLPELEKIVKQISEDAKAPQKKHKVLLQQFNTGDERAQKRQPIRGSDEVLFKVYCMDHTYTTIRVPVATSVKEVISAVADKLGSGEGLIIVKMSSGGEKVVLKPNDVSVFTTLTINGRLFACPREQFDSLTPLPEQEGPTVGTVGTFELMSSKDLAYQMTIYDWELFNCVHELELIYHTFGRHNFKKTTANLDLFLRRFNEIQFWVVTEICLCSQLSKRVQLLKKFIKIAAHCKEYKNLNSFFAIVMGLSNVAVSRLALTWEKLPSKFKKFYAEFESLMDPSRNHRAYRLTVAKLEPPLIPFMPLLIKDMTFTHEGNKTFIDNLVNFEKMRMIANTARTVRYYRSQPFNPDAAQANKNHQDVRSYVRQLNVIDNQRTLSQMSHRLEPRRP
Assay: Confirmatory qHTS for agonist of cAMP-regulated guanine nucleotide exchange factor 4 (EPAC2) (AID 1645884);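 note: nucleotide exchange releases bodipy-GDP from Rap1 and this lowers its fluorescence; nearly all actives have a fitted effect of over 65% in size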
Settings: EPAC2 GEF activity, Rap1B-BODIPY-GDP fluorescence; series mostly up to 154 µM; activation: at the top concentration
% is set by controls: 0 for no effect and ±100 for the full control effect; potency is the fitted concentration of half-maximal effect.

Potency, active:
CC1CCN(c2ccc3c(c2)S(=O)(=O)c2cccc(C(=O)NCc4cccc(F)c4)c2C3=O)CC1 112 µM

activation, inactive:
COc1cccc(-n2c(SCC(=O)Nc3ccc(F)cc3F)nc3c([nH]c4ccccc43)c2=O)c1 15.2% [at 83.8 µM, percent relative to cAMP agonist control], O=C1c2cccc3c(N4CCCCC4)ccc(c23)C(=O)N1c1ccccc1O 13.2% [at 17.1 µM, percent relative to cAMP agonist control], COc1ccc(OC)c(NC(=S)N2c3ccccc3CC2C)c1 (configuration not stated) 12.4% [at 17.1 µM, percent relative to cAMP agonist control], CNC(=O)N(C1=NCC(C)(C)S1)c1ccc(F)c(Cl)c1 18.9%, COC(=O)c1ccc2nc(-c3ccccc3)c(Cc3cccc(F)c3)n2c1 4.96% [at 17.1 µM, percent relative to cAMP agonist control]

Target: Rap guanine nucleotide exchange factor 4 (Homo sapiens) (UniProt Q8WZA2)
Assay: Confirmatory qHTS for antagonist of cAMP-regulated guanine nucleotide exchange factor 4 (EPAC2) (AID 1645885); note: nearly all actives have a fitted effect of over 25% in size
Settings: EPAC2 Rap1B-BODIPY-GDP exchange fluorescence, biochemical; series mostly up to 12.7 µM; activity change, negative = inhibition: at the top concentration

Activity change, negative = inhibition, inactive:
CN(C)c1ccc(C2C=C(c3ccc(Cl)cc3OC(F)F)Nc3ncnn32)cc1 (configuration not stated) -5.08%, O=C1/C(=C/C=C/c2ccccc2)Oc2c1ccc(O)c2CN1CCN(CCO)CC1 -2.66%, O=S(=O)(NCC(c1ccco1)N1CCc2ccccc21)c1ccccc1 (configuration not stated) -9.33%, COC(=O)c1cc(C(=O)c2ccc(Cl)cc2)n2c(=O)/c(=C\N(C)C)sc12 53.9% [at 114 µM], O=C(N/N=C/c1cc(Cl)cc([N+](=O)[O-])c1O)NC12CC3CC(CC(C3)C1)C2 73.7% [at 114 µM], O=C(c1cccs1)N(Cc1cccnc1)c1nc2c(Cl)cccc2s1 -20.9%, COc1ccc(OC)c(/C=C/c2nc3ccccc3nc2C)c1 8.16% [at 114 µM], CC(C)(C)C1CCc2c(sc(NC(=O)CCC(=O)O)c2C(=O)Nc2ccccc2C(F)(F)F)C1 (configuration not stated) -11.9%, CCOC(=O)C1CCCN(c2c(C(=O)c3ccccc3)cnc3ccc(OC)cc23)C1 (configuration not stated) -15.2%, CC(NC(=O)/C(C#N)=C/c1ccc(N2CCOCC2)cc1)c1ccccc1 (configuration not stated) -14.2% [at 114 µM], CC(/C=C/c1ccc(N(C)C)cc1)=N\N=C1\NC(=O)CC(C(=O)Nc2ccccc2)S1 (configuration not stated) -1.44%, CCN1CCN(Cc2c(O)ccc3c2O/C(=C\C=C\c2ccccc2OC)C3=O)CC1 11.4%, COc1ccc(-c2ncccc2OC(=O)C23CC4CC(CC(C4)C2)C3)cc1OC 21.8%, Cc1ccc2cccc(OC(=O)c3c(F)cccc3Cl)c2n1 -1.9% [at 114 µM], CN(C)c1ccc(/C=C(\C#N)C(=O)c2ccccc2)cc1 4.34%, Cc1cccc(NCc2cccc3ccccc23)n1 -23.6%, COc1ccccc1C(=O)NNC(=O)CCCN1C(=O)/C(=C/c2cccs2)SC1=S 2.21%, O=c1[nH]c2ccccc2nc1/C=C(\O)c1cccs1 -17.5%, CC1CCN(c2ccc3c(c2)S(=O)(=O)c2cccc(C(=O)NCc4cccc(F)c4)c2C3=O)CC1 342% [at 114 µM], COc1cccc(-n2c(SCC(=O)Nc3ccc(F)cc3F)nc3c([nH]c4ccccc43)c2=O)c1 5.07%, O=C1c2cccc3c(N4CCCCC4)ccc(c23)C(=O)N1c1ccccc1O -9.96%, COc1ccc(OC)c(NC(=S)N2c3ccccc3CC2C)c1 (configuration not stated) -2.21%, CNC(=O)N(C1=NCC(C)(C)S1)c1ccc(F)c(Cl)c1 54.7% [at 114 µM], COC(=O)c1ccc2nc(-c3ccccc3)c(Cc3cccc(F)c3)n2c1 -27.2%

Potency, active:
Cc1cccc(C(C)C)c1-n1nnnc1-c1ccccc1 3.01 µM, CCOc1ccc2c(ccc(/C=C/c3cc(C)c4cccnc4c3O)[n+]2C)c1 42.6 µM
